This is a sample that favours compounds with a hit; in the whole collection about 19% have one here.
DT40 TDP1 CPT: qHTS for Inhibitors of human tyrosyl-DNA phosphodiesterase 1 (TDP1): qHTS in cells in presence of CPT; hit rate 12% among 420,000; chicken DT40 Tdp1-/-;hTDP1 cells + 20 nM CPT, ATP luminescence, 48 h; Potency, µM (titrated, usually from 46.2 µM), inactives show top-dose activity change, negative = growth inhibition, actives largely listed as inhibitors; also: potency is read from the fitted curve at half-maximal effect; % is scaled to controls: 0 for no effect and ±100 for the full control effect; nearly all actives have a fitted effect of over 55% in size
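Chicken DT40 Tdp1-/- cells complemented with human TDP1, 400 cells/well, exposed to compounds plus 20 nM camptothecin for at least 48 h at 37 C; viability read as ATP content by CellTiter-Glo luminescence.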
SW480 rereplic: A quantitative high throughput screen for small molecules that induce DNA re-replication in SW480 colon adenocarcinoma cells. Potency, µM (titrated, usually from 46.1 µM), for inactives: at the highest dose re-replication activation, hits mostly activators. AID 624297, 2012. SW480 DNA re-replication, Hoechst DNA content imaging, 48 h. hit rate 1.8% among 340,000; also: potency is read from the fitted curve at half-maximal effect; % of control where 0% means no effect; nearly all actives have a fitted effect of over 55% in size
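Image-based DNA-content assay: after two days of treatment, nuclei were labelled with the DNA dye Hoechst and imaged, and hits were compounds raising the count of nuclei showing high fluorescence intensity.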
IL-1B inflam inh: qHTS for Inhibitors of Inflammasome Signaling: IL-1-beta AlphaLISA Primary Screen; THP-1 LPS/ATP IL-1B secretion, AlphaLISA, 16 h; stronger effect = lower value; activity change, % at 57.5 µM; hit rate 4.7% among 360,000; in the data active = activity change below about -50%; inconclusive = mostly about -30% to -49%; also: % is scaled to controls: 0 for no effect and ±100 for the full control effect
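THP-1 cells pretreated 1 hr with compounds (up to 57.5 uM final), then stimulated with LPS (250 ng/mL final) plus ATP (1.25 mM final); secreted IL-1B measured by AlphaLISA after 16 hr, decreased signal indicating inhibition.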
MCF10A rerep: A quantitative high throughput screen for small molecules that induce DNA re-replication in MCF 10a normal breast cells. MCF 10A DNA re-replication, Hoechst nuclear intensity, 48 h. Potency, µM (top dose mostly 46.1 µM), inactives show at the highest dose activity, positive = re-replication, most hits filed as activators. AID 624296, 2012. hit rate 2.9% among 350,000; also: potency is read from the fitted curve at half-maximal effect; % of control where 0% means no effect; nearly all actives have a fitted effect of over 50% in size
BCR signal inh: qHTS Assay to Find Inhibitors of Chronic Active B-Cell Receptor Signaling; ABC-DLBCL IkBa-CBG/CBR reporter, luminescence ratio, 4 h; Potency, µM (series often up to 46.1 µM), for the others: at the top dose activity change, negative = inhibition, most hits filed as inhibitors; hit rate 0.05% among 340,000; active = well fitted inhibition curve with a large enough effect in the signal ratio, with a control signal flat, not every such curve was filed as active; inconclusive = small, poorly fitted or top-dose-only effect, or effect the other way, or a change in a side signal; the % refers to the signal ratio;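 also: potency is read from the fitted curve at half-maximal effect; plate controls were basal doxycycline-induced cells for no effect and cells given 10 µM MG132 for full effect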
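Compounds up to 46 uM were incubated four hours with TMD8 cells whose green CBG68 luciferase is fused to IkappaBalpha; red CBR luminescence normalised the signal, and concentration-effect curves were fitted to fusion, red and ratio data.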
DT40 TDP1 no CPT: qHTS for Inhibitors of human tyrosyl-DNA phosphodiesterase 1 (TDP1): qHTS in cells in absence of CPT; DT40 Tdp1-/- hTDP1 cells, no CPT, ATP luminescence, 48 h; Potency, µM (series often up to 46.2 µM), for inactives: at the highest dose activity change, negative = growth inhibition, usual class: inhibitors; hit rate 15% among 420,000; AID 686978, 2013; also: potency is read from the fitted curve at half-maximal effect; % is scaled to controls: 0 for no effect and ±100 for the full control effect; nearly all actives have a fitted effect of over 55% in size
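Camptothecin absent (DMSO only). Human TDP1-complemented DT40 knockout cells, 400 cells/well, 37 °C for minimum 48 hr; ATP measured via CellTiter-Glo, 30 min dark incubation, luminescence.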
The depositor's hits bear a star; i = inactive; ? = inconclusive; nt = no result shown; ! = not active in a repeat; [ ] = dose if it differs, or a comment. Unless noted, calls follow the shape of the dose curve; as a rule, active = well fitted curve in the direction sought with a large enough effect; inconclusive = small, poorly fitted or top-dose-only effect, or another doubt; inactive = no such curve, though single readings can be large; an effect the other way counts as inactive or inconclusive.

SMILES	DT40 TDP1 CPT	SW480 rereplic	IL-1B inflam inh	MCF10A rerep	BCR signal inh	DT40 TDP1 no CPT
CC(C(=O)Nc1ccc2c(c1)OCO2)N1CCC(N2CCCCC2)CC1 (stereo not drawn)	-13%	-6%	-22	8%	6%	0%
COC(=O)c1cc(N/C(N)=N/c2nc(C)cc(C)n2)cc(C(=O)OC)c1	?	nt	17	nt	nt	?
Cc1ccc(OCc2nnn(CC(=O)NS(=O)(=O)c3c(C)noc3C)c2-c2ccccc2)cc1	?	nt	5	nt	nt	1µM*
CCN(CC(=O)N1CCc2ccccc2C1)S(=O)(=O)c1ccc2ccccc2c1	?	8%	-1	?	-4%	?
Cc1ccc(NC(=S)N(Cc2ccccc2)Cc2cccs2)c(C)c1	-12%	12%	-12	-8%	0%	-13%
NC(=O)[C@H]1CC2(CC(c3cccc(NC(=O)COc4ccc(Cl)cc4)c3)=NO2)CN1C(=O)c1ccc(Cl)cc1 (stereo partly drawn)	18µM*	?	?	?	?	?
O=S(=O)(CCN1C=CC(C(F)(F)F)=NCC1)c1ccc(Cl)cc1Cl	-6%	-9%	-68*	-2%	4%	-23%
N#Cc1ccc(Nc2nc(NCc3ccccc3)nc3ccsc23)cc1	6.5µM*	nt	-6	nt	nt	1.8µM*
O=C(c1ccc(Cn2cc([N+](=O)[O-])cn2)o1)N1N=C(C(F)F)CC1(O)C(F)F (stereo not drawn)	2%	1%	1	-8%	-11%	-6%
COC(=O)[C@@]1(Cc2ccc(OC)cc2)[C@H]2c3cc(C(=O)N4CCCC4)n(CCc4ccc(OC)c(Br)c4)c3C[C@H]2CN1C(=O)c1ccccc1	15µM*	nt	0	nt	nt	21µM*
CCCCN(CC)C(=O)CSc1nc2n[nH]c(C)c2c(=N)n1-c1cccc(C)c1	7.3µM*	?	19	11%	?	21µM*
CCN(CC)S(=O)(=O)c1ccc2c(c1)nc(CCC(=O)Nc1ccccc1Cc1ccccc1)n2CC	21µM*	?	-14	22%	2%	23µM*
Nc1ccc2c3c(ccc([N+](=O)[O-])c13)CC2	?	nt	?	nt	nt	7.3µM*
CC1CCCCN1C(=O)CN1CCN(S(=O)(=O)c2ccc(Br)cc2Cl)CC1 (stereo not drawn)	?	-16%	?	0%	-1%	-16%
CC(C)[C@H](NC(=O)OC(C)(C)C)c1cc(C(=O)N[C@@H](C)c2ccccc2)c(N)s1	?	nt	-28	nt	nt	?
O=S(=O)(CCN1C=CC(C(F)(F)F)=NCC1)c1ccc(F)cc1	8%	1%	-17	3%	?	-6%
Cn1nc(-c2ccccc2)c(-c2nc(-c3cccc(C(F)(F)F)c3)no2)c1Cl	?	-1%	0	8%	7%	1.6µM*
COCC(C)n1c(SC(C)C(=O)NC2CCCCC2C)nc2ccccc2c1=O (stereo not drawn)	?	-3%	i	5%	1%	?
CC(C)(C)c1ccc(C(=O)NCc2nnc(SCC(=O)N3CCCC3)o2)cc1	-18%	nt	25	nt	nt	?
CC1CCCCN1C(=O)c1cccc(NC2=C(Cl)C(=O)N(Cc3ccccc3)C2=O)c1 (stereo not drawn)	?	?	-88*	23µM*	?	?
Cc1ccc(NC(=O)CCCCCN2C(=O)c3ccccc3C2=O)nc1	-1%	-5%	36	-7%	4%	?
CC(c1ccccc1)c1nnc(NC(=O)c2ccc3c(c2)OCO3)s1 (stereo not drawn)	?	15µM*	-10	?	9%	18µM*
COc1ccc(CNC(=O)Nc2nc(C(N)c3ccccc3)cs2)cc1 (stereo not drawn)	?	nt	0	nt	nt	21µM*
Cc1ccccc1Cn1ccc(NC(=O)c2cnn3c(C(F)(F)F)cc(-c4ccco4)nc23)n1	?	-5%	-14	?	18%	15µM*
COc1ccc(NC(=O)C2Cc3c(-c4cccc(C(N)=O)c4)ccnc3O2)cc1 (stereo not drawn)	5.8µM*	nt	0	nt	nt	3.7µM*
SMILES	DT40 TDP1 CPT	SW480 rereplic	IL-1B inflam inh	MCF10A rerep	BCR signal inh	DT40 TDP1 no CPT
O=C(Nc1cccc(Oc2ccccc2)c1)C1Cc2c(-c3ccccc3)ccnc2O1 (stereo not drawn)	23µM*	nt	?	nt	nt	?
Cc1cccc(C)c1NC(=O)C(c1ccc(C(F)(F)F)cc1)n1c(=O)c(-c2cc3ccccc3[nH]2)nc2ccccc21 (stereo not drawn)	?	nt	90	nt	nt	?
CN1CCN(CCc2ccc(Cl)c(Cl)c2)CC1	?	nt	nt	nt	nt	30µM*
Cc1cc(C)c2c(N)c(C(=O)Nc3ccc(C)c(C)c3)sc2n1	-9%	?	-5	?	0%	?
CCCCCSc1nc2c(cnn2-c2ccc(F)cc2)c(=O)[nH]1	?	?	25	7%	2%	23µM*
COC(=O)[C@@H](NCc1ccc(B(O)O)cc1)C(C)C	-2%	-4%	?	?	nt	-14%
CCCCOc1ccc(C(=O)N(Cc2ccco2)Cc2ccco2)cc1	?	nt	nt	nt	nt	21µM*
CCNNC(=O)C(O)(Cc1ccccc1)Cc1ccccc1	-13%	-3%	29	3%	-1%	-2%
COc1ccc(C(=O)COC(=O)c2cc(S(=O)(=O)N3CCCCC3)ccc2N2CCOCC2)c(OC)c1	?	1%	58	-3%	?	?
CC(=O)Oc1ccc2ccc3ccc(C(C)=O)cc3c2c1	?	?	?	?	nt	18µM*
CC1CN(S(=O)(=O)c2cccc(C(=O)Nc3ccccc3N3CCOCC3)c2)CC(C)O1 (stereo not drawn)	?	16%	-1	10%	-16%	?
COc1cc(C(=O)OCC(=O)Nc2ccc(C)cc2)cc(OC)c1OC	-1%	24%	3	11%	?	?
Cc1ccc(C2CCN(C(=O)c3cnn(-c4ccc(C)c(C)c4)c3C3CCN(C(=O)OC(C)(C)C)CC3)C2)cc1 (stereo not drawn)	10µM*	nt	nt	nt	nt	13µM*
CCOC(=O)N1CCN(S(=O)(=O)N2CCCC(C(=O)NCc3cccc(OC)c3)C2)CC1 (stereo not drawn)	?	1%	7	6%	0%	?
O=C(/C=C/c1cccc(F)c1)OCC(=O)N1CCCC1	?	8.2µM*	-12	?	0%	?
OCCCNc1ncnc2c1ncn2[C@H]1CN(Cc2ccc3c(c2)OCO3)C[C@@H](CO)O1	?	nt	11	nt	nt	-3%
